Results: PubChem BioAssay AID1159580 (chemical genetic matrix, 2015)
About 2,000 (36%) of roughly 5,500 compounds were called active. About 18% were inconclusive and are not listed. Rule as the data show it: active = normalized growth mostly below about 0.91 (no sharp cut-off); inconclusive = no clear call, values can overlap the other calls; inactive = mostly above about 0.92. The list shows a part of the results.

Assay: chemical genetic growth profiling, strain panel (AID 1159580);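 also: tested at 20 µM; growth read once vehicle control cultures reached saturation at 30 °C; 1 = growth at the plate median or of vehicle wells; lower values mean less growth of the strain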
Details: growth OD

Measured: normalized growth

C[C@]12CCC3C(CC[C@H]4C[C@@H](O)CC[C@]34C)C1CCC2=O (some centres undefined)
inactive: S. cerevisiae deletion strains, locus YKL068W, stronger effect = lower value 1.03 | S. cerevisiae deletion strains, locus YKL085W, strain MDH1 (second series), stronger effect = lower value 0.973 | S. cerevisiae deletion strains, locus YKL085W, strain MDH1, stronger effect = lower value 0.973 | S. cerevisiae deletion strains, locus YKL160W, strain elf1, stronger effect = lower value 0.919 | S. cerevisiae deletion strains, locus YKR026C, strain gcn3, stronger effect = lower value 1.06 | S. cerevisiae deletion strains, locus YKR091W, strain srl3, stronger effect = lower value 1.05 | S. cerevisiae deletion strains, locus YLL001W, strain dnm1, stronger effect = lower value 0.923 | S. cerevisiae deletion strains, locus YLL026W, stronger effect = lower value 0.994 | S. cerevisiae deletion strains, locus YLL041C, strain sdh2, stronger effect = lower value 1.04 | S. cerevisiae deletion strains, locus YLR027C, strain aat2, stronger effect = lower value 0.939 | S. cerevisiae deletion strains, locus YLR102C, strain apc9, stronger effect = lower value 1.02 | S. cerevisiae deletion strains, locus YLR113W, strain HOG1, stronger effect = lower value 1.01 | S. cerevisiae deletion strains, locus YLR258W, strain gsy2, stronger effect = lower value 0.945 | S. cerevisiae deletion strains, locus YLR342W, strain FKS1, stronger effect = lower value 0.995 | S. cerevisiae deletion strains, locus YLR370C, strain arc18, stronger effect = lower value 1.04 | S. cerevisiae deletion strains, locus YLR371W, strain rom2, stronger effect = lower value 1.03 | S. cerevisiae deletion strains, locus YLR384C, strain iki3, stronger effect = lower value 1.03 | S. cerevisiae deletion strains, locus YML016C, strain PPZ1, stronger effect = lower value 0.931 | S. cerevisiae deletion strains, locus YML120C, strain ndi1, stronger effect = lower value 0.935 | S. cerevisiae deletion strains, locus YML124C, strain tub3, stronger effect = lower value 0.944 | S. cerevisiae deletion strains, locus YMR058W, strain fet3, stronger effect = lower value 0.943 | S. cerevisiae deletion strains, locus YMR078C, strain ctf18, stronger effect = lower value 0.979 | S. cerevisiae deletion strains, locus YMR125W, strain sto1, stronger effect = lower value 1.06 | S. cerevisiae deletion strains, locus YMR129W, stronger effect = lower value 1.04 | S. cerevisiae deletion strains, locus YMR205C, strain PFK2, stronger effect = lower value 0.94 | S. cerevisiae deletion strains, locus YMR231W, strain pep5, stronger effect = lower value 1.01 | S. cerevisiae deletion strains, locus YMR263W, strain SAP30, stronger effect = lower value 0.925 | S. cerevisiae deletion strains, locus YMR307W, strain GAS1, stronger effect = lower value 0.963 | S. cerevisiae deletion strains, locus YNL183C, strain NPR1, stronger effect = lower value 0.874 | S. cerevisiae deletion strains, locus YNL209W, strain ssb2, stronger effect = lower value 0.965 | S. cerevisiae deletion strains, locus YNL248C, strain rpa49, stronger effect = lower value 0.888 | S. cerevisiae deletion strains, locus YNL250W, strain rad50, stronger effect = lower value 0.934 | S. cerevisiae deletion strains, locus YNL271C, strain bni1, stronger effect = lower value 0.94 | S. cerevisiae deletion strains, locus YNL322C, strain KRE1 (second series), stronger effect = lower value 1.03 | S. cerevisiae deletion strains, locus YNR049C, strain mso1, stronger effect = lower value 1.04 | S. cerevisiae deletion strains, locus YOL012C, strain htz1 1.94 | S. cerevisiae deletion strains, locus YOR061W, strain CKA2, stronger effect = lower value 0.91 | S. cerevisiae deletion strains, locus YOR080W, strain dia2, stronger effect = lower value 1.02 | S. cerevisiae deletion strains, locus YOR106W, strain vam3, stronger effect = lower value 0.909 | S. cerevisiae deletion strains, locus YOR136W, strain idh2, stronger effect = lower value 0.999 | S. cerevisiae deletion strains, locus YOR144C, strain elg1, stronger effect = lower value 0.973 | S. cerevisiae deletion strains, locus YOR231W, strain MKK1, stronger effect = lower value 0.888 | S. cerevisiae deletion strains, locus YOR265W, strain rbl2, stronger effect = lower value 0.968 | S. cerevisiae deletion strains, locus YOR316C, strain cot1, stronger effect = lower value 0.96 | S. cerevisiae deletion strains, locus YPL051W, strain arl3, stronger effect = lower value 0.926 | S. cerevisiae deletion strains, locus YPL078C, strain atp4, stronger effect = lower value 0.898 | S. cerevisiae deletion strains, locus YPL240C, strain hsp82, stronger effect = lower value 1.01 | S. cerevisiae deletion strains, locus YPL241C, strain CIN2, stronger effect = lower value 0.975 | S. cerevisiae deletion strains, locus YPL256C, strain CLN2, stronger effect = lower value 0.951 | S. cerevisiae deletion strains, locus YPR119W, strain clb2, stronger effect = lower value 1.04 | S. cerevisiae deletion strains, locus YPR141C, strain kar3, stronger effect = lower value 1.03
active: S. cerevisiae deletion strains, locus YKL190W, strain CNB1, stronger effect = lower value 0.862 | S. cerevisiae deletion strains, locus YKR001C, strain vps1, stronger effect = lower value 0.899 | S. cerevisiae deletion strains, locus YLR039C, strain RIC1, stronger effect = lower value 0.388 | S. cerevisiae deletion strains, locus YLR058C, strain SHM2, stronger effect = lower value 0.799 | S. cerevisiae deletion strains, locus YLR221C, strain rsa3, stronger effect = lower value 0.86 | S. cerevisiae deletion strains, locus YLR262C, strain YPT6 (second series), stronger effect = lower value 0.435 | S. cerevisiae deletion strains, locus YLR262C, strain YPT6, stronger effect = lower value 0.413 | S. cerevisiae deletion strains, locus YLR268W, strain sec22, stronger effect = lower value 0.834 | S. cerevisiae deletion strains, locus YLR320W, strain mms22, stronger effect = lower value 0.606 | S. cerevisiae deletion strains, locus YLR330W, strain CHS5, stronger effect = lower value 0.87 | S. cerevisiae deletion strains, locus YLR342W, strain FKS1 (second series), stronger effect = lower value 0.733 | S. cerevisiae deletion strains, locus YLR357W, strain rsc2, stronger effect = lower value 1.16 [resistant] | S. cerevisiae deletion strains, locus YLR418C, strain cdc73, stronger effect = lower value 0.589 | S. cerevisiae deletion strains, locus YML032C, strain rad52, stronger effect = lower value 0.744 | S. cerevisiae deletion strains, locus YMR223W, strain ubp8, stronger effect = lower value 0.794 | S. cerevisiae deletion strains, locus YNL067W, strain RPL9B, stronger effect = lower value 0.825 | S. cerevisiae deletion strains, locus YNL071W, strain lat1, stronger effect = lower value 0.663 | S. cerevisiae deletion strains, locus YNL153C, strain GIM3, stronger effect = lower value 0.747 | S. cerevisiae deletion strains, locus YNL233W, strain BNI4, stronger effect = lower value 0.747 | S. cerevisiae deletion strains, locus YNL298W, strain CLA4, stronger effect = lower value 0.869 | S. cerevisiae deletion strains, locus YNL307C, strain MCK1, stronger effect = lower value 0.366 | S. cerevisiae deletion strains, locus YNL322C, strain KRE1, stronger effect = lower value 0.908 | S. cerevisiae deletion strains, locus YNR052C, strain pop2, stronger effect = lower value 0.768 | S. cerevisiae deletion strains, locus YOL006C, strain TOP1, stronger effect = lower value 0.425 | S. cerevisiae deletion strains, locus YOL147C, strain pex11, stronger effect = lower value 0.803 | S. cerevisiae deletion strains, locus YOR001W, strain rrp6, stronger effect = lower value 0.847 | S. cerevisiae deletion strains, locus YOR069W, strain VPS5, stronger effect = lower value 0.913 | S. cerevisiae deletion strains, locus YOR070C, strain gyp1, stronger effect = lower value 0.903 | S. cerevisiae deletion strains, locus YOR083W, strain WHI5, stronger effect = lower value 0.882 | S. cerevisiae deletion strains, locus YOR184W, strain ser1, stronger effect = lower value 0.363 | S. cerevisiae deletion strains, locus YOR270C, strain vph1, stronger effect = lower value 0.682 | S. cerevisiae deletion strains, locus YOR290C, strain snf2, stronger effect = lower value 0.831 | S. cerevisiae deletion strains, locus YPL055C, strain LGE1, stronger effect = lower value 0.677 | S. cerevisiae deletion strains, locus YPL106C, strain sse1, stronger effect = lower value 1.32 [resistant] | S. cerevisiae deletion strains, locus YPR163C, strain tif3, stronger effect = lower value 0.856 | S. cerevisiae deletion strains, locus YPR167C, strain met16, stronger effect = lower value 0.814 | S. cerevisiae deletion strains, strain wtn01, stronger effect = lower value 0.849 | S. cerevisiae strains, strain wild type, stronger effect = lower value 0.815
